Assay outcomes: PubChem BioAssay, National Center for Advancing Translational Sciences (NCATS)
NS1 function inh – blocks influenza NS1 protein function | hit rate 0.4% among 270,000 | Potency, µM (titrated, usually from 46.1 µM) | AID 2326; calls by dose curve; note: actives are rising curves; nearly all actives have a fitted effect of over 50% in size
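Read-out: OD600 growth recovery of NS1-expressing budding yeast. Cells grown overnight at 30C in -URA glucose medium, washed, resuspended and diluted 1:100 in 2% galactose assay medium, pH 6.0. Same strain lacking NS1 served as positive control.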
Cycloheximide cs – counter-screen for Shiga toxin inhibitors: cycloheximide protein synthesis inhibition. cell reporter, cycloheximide protein synthesis inhibition counterscreen. max response, %. hit rate 12% among 300,000; in the data active = max response mostly above about 13%, no sharp cut-off; inactive = mostly below about 14%; note: read at 38.3 µM for the half of the compounds with a filed dose
Pf growth 96h – P. falciparum growth inhibition at 96 hours. AID 504834. Potency, µM (doses to about 28.7 µM), hits mostly inhibitors. P. falciparum luciferase reporter growth, 96 h. hit rate 6.9% among 320,000
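Luminescence readout: decreased luciferase signal marks inhibited growth of reporter-expressing P. falciparum in infected red cells (2% hematocrit, 0.05% parasitemia final), exposed to compound two generations (96 h, 37 C, 5% CO2).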
Sm TGR block – S. mansoni TGR enzyme inhibition. Q962Y6. purified TGR, DTNB reduction, TNB absorbance 405 nm. Potency, µM (highest dose often 114 µM), most hits filed as inhibitors. hit rate 3% among 360,000. AID 485364; note: nearly all actives have a fitted effect of over 60% in size
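Kinetic colorimetric format: TGR-catalysed, NADPH-driven DTNB reduction monitored via TNB absorbance. Enzyme dispensed at 20 nM; compound exposure 15 min at room temperature before reaction start.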
Shiga inhibitor – Shiga toxin inhibition; Vero cells, Shiga toxin protein synthesis inhibition reporter; inhibition, % at 38.7 µM; hit rate 9.2% among 290,000; in the data active = inhibition mostly above about 28%, no sharp cut-off; inactive = mostly below about 43%
Pf growth 48h – inhibits P. falciparum growth in the first generation, 48 h | P. falciparum luciferase growth in erythrocytes, 48 h | Potency, µM (highest dose often 28.7 µM), usual class: inhibitors | hit rate 5.9% among 310,000 | AID 504832
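Here the parasites carry a stable luciferase gene and grow inside erythrocytes in Albumax-based RPMI medium with compound for one erythrocytic cycle. Activity is scored as loss of luminescent signal.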
Each line names hits and unclear results; the compound was inactive in the other large screens. In the library only some 21% were active in any assay of this set; here they are far more common. Unless noted, calls come from the whole dose curve; as a rule, active = well fitted curve in the direction sought with a large enough effect; inconclusive = small, poorly fitted or top-dose-only effect, or another doubt; inactive = no such curve, though single readings can be large; an effect the other way counts as inactive or inconclusive.

CCc1ccc(CN(C)CC(O)COc2cccc3ccccc23)cc1 (centres undefined)	Pf growth 96h inconclusive
Cn1nnnc1SCC(=O)N1CCc2ccccc21	none
Nc1ccc(-c2nc3ncccc3o2)c(O)c1	Cycloheximide cs 21, Shiga inhibitor 69
CS(=O)(=O)N(CC(=O)N1CCc2ccccc2C1)Cc1ccc(F)cc1	none
CCSc1ncnc2sc(C)c(C)c12	none
CCc1ccccc1NC(=O)CCc1nc(-c2cccs2)no1	Pf growth 96h inconclusive, Shiga inhibitor 48.3 (no result: NS1 function inh)
N#CCCn1cc(C(CC(=O)c2ccccc2)C(=O)O)c2ccccc21 (centres undefined)	NS1 function inh inconclusive, Cycloheximide cs 30, Sm TGR block inconclusive
ClC(Cl)(c1nnnn1-c1ccccc1)c1nnnn1-c1ccccc1	Pf growth 96h inconclusive, Sm TGR block 20µM
CCCC(=O)Nc1ccc(NC(=S)NC(=O)c2cccs2)cc1	Shiga inhibitor 51 (no result: Sm TGR block)
S=C(Nc1ccc2c(c1)OCO2)Nc1ccc2c(c1)OCO2	Cycloheximide cs 55, Shiga inhibitor 66
N#Cc1nc(COc2ccccc2F)oc1N1CCCCCC1	Cycloheximide cs 24, Shiga inhibitor 28
Cc1ccc(CN2CC(C(=O)NCC(=O)Nc3c(C)cccc3C)CC2=O)cc1 (centres undefined)	none (no result: NS1 function inh, Cycloheximide cs, Shiga inhibitor)
COc1ccc(C(=O)Nn2cnc3ccccc3c2=O)c(OC)c1	Cycloheximide cs 25.6, Shiga inhibitor 39.0
O=C(Cn1ncc2ccccc21)N1CCc2ccccc21	NS1 function inh inconclusive, Pf growth 96h 4.7µM
CCN(CC)S(=O)(=O)c1ccc(N2CCOCC2)c(NC(=O)COc2ccccc2C)c1	Pf growth 96h 2.9µM, Pf growth 48h 1.9µM (no result: NS1 function inh, Cycloheximide cs, Shiga inhibitor)
Cc1cc(C)cc(OCC(=O)NC(Cc2c[nH]c3ccccc23)C(=O)O)c1 (centres undefined)	none (no result: NS1 function inh, Cycloheximide cs, Pf growth 96h, Shiga inhibitor, Pf growth 48h)
O=C(Nc1ccc(C(F)(F)F)cc1)c1ccccc1	none (no result: NS1 function inh, Cycloheximide cs, Shiga inhibitor)
Nc1nc(N)nc(-c2ccccc2O)n1	Pf growth 96h inconclusive, Shiga inhibitor 47
CC1(C)CCc2cc(CN3CCN(c4ccccn4)CC3)ccc2O1	none
COc1ccc(CC(C(=O)Nc2ccc(OC)cc2)c2nn[nH]n2)cc1 (centres undefined)	Pf growth 96h inconclusive
C=CCn1c(C)cc(C(=O)COC(=O)[C@@H](NC(=O)c2ccccc2Cl)C(C)C)c1C	Cycloheximide cs 40, Shiga inhibitor 19
O=C(CCNS(=O)(=O)c1cccc2nsnc12)NC1CCCc2ccccc21 (centres undefined)	Pf growth 96h inconclusive
O=C(CNC(=O)C1CCCCC1)OC(C(=O)c1ccccc1)c1ccccc1 (centres undefined)	Pf growth 96h inconclusive (no result: NS1 function inh, Cycloheximide cs, Shiga inhibitor)
O=C(Nc1cccc(Br)c1)c1cc(=O)c2ccccc2o1	none
O=C(CC(=O)c1ccccc1O)c1ccc(F)cc1	Cycloheximide cs 49, Pf growth 96h inconclusive, Shiga inhibitor 70 (no result: Pf growth 48h)
Cc1cccc(NC(=O)c2sc3nc(-c4ccc(F)cc4)cn3c2C)n1	none
Cc1c(NS(=O)(=O)c2cc(NC(=O)CCN3CCCC(C)C3)ccc2Cl)c(=O)n(-c2ccccc2)n1C (centres undefined)	Pf growth 96h inconclusive, Pf growth 48h inconclusive (no result: NS1 function inh)
Cc1ccc(N(CC(=O)NCc2ccco2)C(=O)CNS(=O)(=O)c2ccc(F)cc2)c(C)c1	Pf growth 48h inconclusive
COc1ccccc1C(=O)NC(=O)COC(=O)c1ccc([N+](=O)[O-])cc1	none (no result: NS1 function inh, Cycloheximide cs, Shiga inhibitor)
Cc1ccc(OCC(=O)NC2CCCC(C)C2C)c([N+](=O)[O-])n1 (centres undefined)	none (no result: NS1 function inh, Cycloheximide cs, Shiga inhibitor)
CC(=O)N1c2ccc(S(=O)(=O)N3CCCCCC3)cc2CC1C(=O)NCc1cccc(C)c1 (centres undefined)	none (no result: NS1 function inh, Cycloheximide cs, Pf growth 96h, Shiga inhibitor, Pf growth 48h)
Cn1cc(S(=O)(=O)c2cccc(Cl)c2)c(=O)c2cc(F)c(N3CCCCCC3)cc21	none (no result: NS1 function inh, Cycloheximide cs, Pf growth 96h, Shiga inhibitor, Pf growth 48h)
Cc1ccc(NC(=O)CSc2ncccn2)cc1F	Cycloheximide cs 46.4, Shiga inhibitor 63.6 (no result: NS1 function inh)
CCc1ccc(C(=O)Nc2ccc(C)c(NS(C)(=O)=O)c2)cc1	Cycloheximide cs 7.6
CC(=O)c1c(C)[nH]c(C(=O)OCCCCN2C(=O)c3ccccc3C2=O)c1C	Pf growth 48h inconclusive
Cc1ccc(C(=O)ONc2ccc(N=O)cc2)cc1	Cycloheximide cs 46, Shiga inhibitor 85
C=CCOC(=O)C1=C[C@@H](c2ccccc2)[C@H](CCCO)[C@@H](OCC)O1	none
Nc1ccc(N2CCN(c3ccc(F)cc3)CC2)cc1	Pf growth 96h inconclusive, Pf growth 48h inconclusive
Cn1c(CN2CCOCC2)nc2cc(NC(=O)c3ccc(F)cc3)ccc21	Cycloheximide cs 17, Shiga inhibitor 54
COC(=O)/N=C(/Cc1ccc(OC)cc1)c1ccc(OC)cc1	Cycloheximide cs 17.5, Shiga inhibitor 55.9
COC(=O)C1=NN(N=O)C2(CC(=O)N(c3cc(C)cc(C)c3)C2=O)C1 (centres undefined)	Sm TGR block 25µM (no result: Pf growth 48h)
CC(NC(=O)c1cc(COc2ccc3ncccc3c2)on1)c1ccc(F)cc1 (centres undefined)	Pf growth 48h inconclusive
CC1CCc2sc(C(=O)NNC(=S)NC3CC3)cc2C1 (centres undefined)	Cycloheximide cs 21
Cc1ccc(NC(=S)NC2CCSc3ccccc32)cc1C (centres undefined)	Pf growth 96h inconclusive, Pf growth 48h inconclusive
Cc1ccc(-n2nnnc2SCC(=O)Nc2sccc2C#N)cc1	none
CC1=C(C(=O)O)N2C(=O)[C@@H](NC(=O)[C@H](N)c3ccccc3)[C@H]2SC1	none (no result: NS1 function inh)
C/C(=N\O)C(=O)C(CN1CCCCC1)CN1CCCCC1	Sm TGR block 1.8µM
CC(C)(C)c1ccc(-n2ncc3c2CCCC3NC(=O)CN2CCCC2=O)cc1 (centres undefined)	Pf growth 96h 13.1µM
CC(C)(C)[C@@H]1C=C(C(=O)Nc2ccccc2)O[C@H](OCc2ccc(CO)cc2)C1	Cycloheximide cs 26.2, Pf growth 96h 8.28µM, Pf growth 48h inconclusive
COc1ccc(-c2cc(=O)c3ccccc3s2)cc1	Cycloheximide cs 29, Shiga inhibitor 93 (no result: Pf growth 48h)
COc1cc(/C=N/N2C(=O)C3C4C=CC(CC4)C3C2=O)ccc1O (centres undefined)	Pf growth 96h inconclusive, Shiga inhibitor 57 (no result: NS1 function inh)
CCOC(=O)[C@H]1O[C@@H]1C(=O)N[C@@H](CC(C)C)C(=O)NCCC(C)C	Sm TGR block inconclusive (no result: Pf growth 96h, Pf growth 48h)
Cc1cc(C)cc(N(CCC#N)C(=O)CSc2ncnc3sccc23)c1	Pf growth 96h inconclusive, Pf growth 48h 12µM (no result: NS1 function inh, Cycloheximide cs, Shiga inhibitor)
CC(Nc1cccc([N+](=O)[O-])c1)C(=O)Nc1ccc(S(=O)(=O)N2CCCC2)cc1 (centres undefined)	Pf growth 96h inconclusive, Pf growth 48h inconclusive (no result: NS1 function inh, Cycloheximide cs, Shiga inhibitor)
CCCCNC(=O)c1sc2ncnc(N3CCc4ccccc4C3)c2c1C	Pf growth 96h 14.7µM, Pf growth 48h inconclusive
CC1CC1C(=O)OCC(=O)Nc1cccc(Br)c1 (centres undefined)	none (no result: NS1 function inh, Cycloheximide cs, Shiga inhibitor)
Cc1ccc(S(=O)(=O)N2CCN(Cc3cc(=O)n4nc(-c5ccccc5Cl)sc4n3)CC2)cc1	none (no result: NS1 function inh, Cycloheximide cs, Pf growth 96h, Shiga inhibitor, Pf growth 48h)
CC(C)NC(=O)Cn1cnc2c(cnn2-c2ccc(F)cc2)c1=O	none
